Drawing on PubChem BioAssay AID873 (PCMD, 2007), this text covers inhibition for 101 compounds.

In all, about 210,000 compounds went through this assay and about 1,300 (0.62%) were called active. The sample as a whole holds a higher share of actives than the screen did. Values without a mark were called inactive.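 The calls were made as follows: active = inhibition of 40% or more; inactive = the rest.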

This test deals with Kallikrein-5 (Homo sapiens) (UniProt Q9Y337). Briefly: inhibition of kallikrein 5 (hK5) activity – biochemical, 1536-well, primary screen (AID 873).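 Also: 0% = enzyme controls without compound and 100% = no-enzyme blanks.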 As to conditions: recombinant hK5, fluorogenic AMC substrate cleavage; at 5 µM; stronger effect = higher value.
Chain of Kallikrein-5 (Homo sapiens) (Q9Y337 67-293 limits assumed): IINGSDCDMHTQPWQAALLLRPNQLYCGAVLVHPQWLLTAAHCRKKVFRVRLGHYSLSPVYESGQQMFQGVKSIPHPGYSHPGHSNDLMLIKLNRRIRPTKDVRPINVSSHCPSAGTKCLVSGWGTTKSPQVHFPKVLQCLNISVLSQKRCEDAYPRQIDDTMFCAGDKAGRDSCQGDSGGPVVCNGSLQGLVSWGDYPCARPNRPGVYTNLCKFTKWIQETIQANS
Consider `O=c1[nH]c2cccnc2n1-c1ccc([N+](=O)[O-])cc1`, for which the inhibition was 0.04%. For the compound `Cc1ccc(OCC(=O)Nc2nnc(-c3ccco3)s2)cc1`, the inhibition is -1.13%. On to `CC(C)CNC(=O)C1CCCN(S(=O)(=O)c2ccc(-n3cnnn3)cc2)C1` (stereo unspecified), for which the inhibition is 11.1%. As for `CCOCCCNCc1ccc(OCc2ccc(F)cc2)c(OC)c1`, the inhibition was -4.94%. With `COc1ccc(CC(=O)NCC(=O)N/N=C/c2cc(Br)ccc2OC)cc1` the figure was -3%.

In the case of `COC(=O)c1ccc(NC(=O)c2ccco2)cc1`, the inhibition is -16.9%. With `Cc1ccc(Nc2nc(N)nc(CN3CCN(Cc4ccccc4)CC3)n2)cc1Cl`, the inhibition is -2.25%. Take `CC(C)C(c1nnnn1C(C)(C)C)N1CCN(Cc2cccnc2)CC1` (stereo unspecified): the inhibition is 4.44%.

On to `Cc1onc(C(=O)NN)c1-c1csc(COc2ccccc2)n1`, for which the inhibition is -6.54%. In the case of `COCCNC(=S)N1CCN(C)CC1`, the inhibition is 0.97%. On to `O=C(O)CCCCCCCCCC[n+]1ccccc1`, for which the inhibition was -3.11%. In the case of `O=C(NCCc1ccccc1)c1ccc(OCCOc2ccccc2)cc1`, the inhibition is 79.7% (active). To `COc1ccccc1N1CCN(Cc2ccc(OC)c3ccccc23)CC1` belongs -4.66%.

Regarding `O=C(NC1CCCCC1)c1cc(C2CC2)on1`, the inhibition was -1.29%. As for `COC(=O)C1=C(C)NC(=O)NC1/C=C/c1ccccc1` (stereo unspecified), the inhibition was -24.4%. Regarding `CSc1nc(-c2ccco2)nn1C(=O)c1ccccc1Cl`, the inhibition is 52.2% (active). Regarding `Cc1cccc(NC(=S)NC23CN4CN(CN(C4)C2)C3)c1`, the inhibition was 44.6% (active). To `Cc1ccccc1NC(=O)C(C)c1ccc(-c2ccccc2)c(F)c1` (stereo unspecified) belongs 1.97%.

Take `C=CCn1c(SCC(=O)c2ccc(Br)cc2)nnc1C(C)NC(=O)Cc1ccc(OC)cc1` (stereo unspecified): the inhibition is 53% (active). Take `O=C(CN1CCN(Cc2ccccc2)CC1)NC(c1ccccc1)c1ccccc1`: the inhibition was -1.99%. Consider `CCCc1ccc(C(=O)[C@@H]2[C@@H](C(C)=O)N3c4ccc(F)cc4C=C[C@@H]3[C@@]23C(=O)Nc2ccccc23)cc1`, for which the inhibition was 3.66%. Consider `CNc1ccc([N+](=O)[O-])cc1C(=O)O`, for which the inhibition was -11.4%. To `CC(=O)c1ccc(S(=O)(=O)N2CCN(C(=O)/C=C/c3ccc4ccccc4n3)CC2)cc1` belongs -6.25%; to `Cc1c(C(=O)N/N=C/c2ccccc2)[nH]c2c([N+](=O)[O-])cccc12`, 7.11%.

On to `CCc1c(C)nc2c(-c3ccccc3)c(C)nn2c1Nc1ccc(NC(C)=O)cc1`, for which the inhibition was -10.1%. With `COc1ccc(CNCCCO)cc1OC`, the inhibition is 46.4% (active). Regarding `CS(=O)(=O)c1ccc(Cl)c(NC(=O)Nc2ccccc2)c1`, the inhibition is 15.8%.

Turning to `Cc1onc(NC(=O)c2ccc([N+](=O)[O-])o2)c1Br`, the inhibition was 47.1% (active). With `Cc1ccc(Oc2cnn(-c3ccccc3)c(=O)c2Br)cc1` the figure was -20.9%; with `COc1ccc(-c2noc(CN(C)S(=O)(=O)c3ccc(C)cc3)n2)cc1`, 1.11%; with `O=C(CS(=O)(=O)c1cn(Cc2ccc(Cl)cc2)c2ccccc12)N1CCOCC1`, 47% (active). In the case of `Cc1cccc(C)c1Nc1c(-c2ccccc2O)nc2ncccn12`, the inhibition is -0.27%. To `COC(=O)c1sccc1NC(=O)CC1C(=O)NCCN1C(=O)Nc1ccc(F)cc1F` (stereo unspecified) belongs -1.42%; to `O=C(Cn1c[n+](CC(=O)c2ccc([N+](=O)[O-])cc2)cn1)c1ccc([N+](=O)[O-])cc1`, -1.7%; to `Cc1nc2sc(C(=O)c3ccccc3)c(N)c2c2c1CCCC2`, 44% (active). To `CC1(C)CCSC(/C=C/c2ccccc2)=N1` belongs -4.94%; to `C/C(=N/NC(=O)CN1CCN(S(=O)(=O)c2ccc(Br)cc2)CC1)c1ccncc1`, 1.01%. With `N#C/C(=C/c1ccc(-c2ccccc2[N+](=O)[O-])o1)C(=O)NCCN1CCCCC1` the figure was 1.64%; with `C=C1CCN([C@H](C(=O)NCc2cc(OC)c(OC)c(OC)c2)C(C)C)S(=O)(=O)c2ccccc21`, 0.63%; with `Cc1coc2cc3oc(=O)c(CCC(=O)O)c(C)c3cc12`, -1.04%. For the compound `CCOc1ccccc1N1CN(Cc2ccccc2)CNC1=S`, the inhibition is -6.7%. Regarding `Cc1ccc2c(N)c(C(=O)c3ccccc3)sc2n1`, the inhibition was 17.9%. For the compound `O=C(Nc1ncccn1)c1cccs1`, the inhibition was -0.12%.

Turning to `CCc1cc(CNC(=O)CC2C(=O)NCCN2Cc2ccccc2C(F)(F)F)on1` (stereo unspecified), the inhibition is -3.44%. To `COc1cccc(N(CC(=O)Nc2cccc(F)c2)S(C)(=O)=O)c1` belongs 2.06%; to `Cc1oc(CC(C)C)c(CN2CCCC2)c1C(=O)O`, 40.4% (active). For the compound `Cc1ccccc1CSc1nnc(CCCCCNC(=O)OC(C)(C)C)o1`, the inhibition is 0.98%. As to `Cc1nc(SCC(=O)N2CCc3ccccc3C2)c2c(C)c(C)sc2n1`, the inhibition was 59.1% (active). Turning to `COC(=O)c1cc(C(=O)OCC(=O)Nc2cc(C)on2)cc([N+](=O)[O-])c1`, the inhibition was 23.6%. As for `CCn1c2ccccc2c2cc(CC(N)=O)ccc21`, the inhibition was 0.83%.

Turning to `Cc1ccc(N2C(=O)CC(Nc3cccc4ccccc34)C2=O)cc1` (stereo unspecified), the inhibition was 0.34%.

Turning to `O=C(Nc1n[nH]c(C(F)(F)F)n1)c1cccs1`, the inhibition was 40.9% (active).

Take `CC1CC(C)CN(S(=O)(=O)c2cccc(C(=O)N3C(=O)c4cccc(N)c4C3=O)c2)C1` (stereo unspecified): the inhibition is 83.1% (active). `CSc1nnc(-c2ccc(C(F)(F)F)cn2)o1`: the inhibition is 2.93%.

`O=C(CNc1ccc(F)cc1F)NC(=O)NCc1ccco1`: the inhibition is -1.58%. For `CCN1CCN(CCCCOc2ccccc2F)CC1`, the inhibition is -9.3%. On to `O=C(NCc1cccnc1)C(=O)Nc1nc(-c2ccccc2)cs1`, for which the inhibition was -0.27%. With `O=C(O)CCCC(=O)Nc1ccc(Oc2cccc(C(F)(F)F)c2)nc1`, the inhibition was -2.65%.

On to `O=[N+]([O-])c1cccc2ncccc12`, for which the inhibition is -1.14%. Turning to `C=CCOC(=O)C1=C(C)N=C2SCCC(=O)N2C1/C=C/c1ccccc1OC` (stereo unspecified), the inhibition is 1.43%.

As to `COc1cccc(C2Nc3cccc4cccc(c34)N2)c1`, the inhibition is -0.21%. As to `COCCCNC(=O)c1ccc2c(c1)ncn2-c1ccccc1OC`, the inhibition is -11.7%.

Take `Cc1ccc(NNC(=O)C2CCC2)cc1C`: the inhibition is -0.44%. As for `CCC(=O)/C=C1\Sc2ccccc2N1CC`, the inhibition is -8.47%.

`C/C(Cc1ccccc1)=N\NC(=O)CNC(=O)c1cccc(Br)c1`: the inhibition is -15.8%. Consider `COC(=O)c1ccc(CN2CCC(CO)(Cc3ccc(OC)cc3)CC2)cc1`, for which the inhibition is -3.09%. Turning to `CCOC(=O)/C(C#N)=C/c1cn(CCC(=O)O)nc1-c1ccc(Br)cc1`, the inhibition was 0.91%. With `CCCN(CC(=O)Nc1ccccc1C)C(=O)c1cc(=O)[nH]c2ccccc12` the figure was 45.5% (active); with `CCC(=O)Nc1ccc(C(=O)Nc2cccc(OC)c2)cc1`, -2.36%; with `CNC(=O)NC(=O)C(C)N1CCN(C/C=C/c2ccccc2)CC1` (stereo unspecified), -1.97%.

Turning to `S=C(NCCc1ccccc1)Nc1ccccc1`, the inhibition was 2.79%.

On to `CCS(=O)(=O)NCCc1ccc(OC)c(OC)c1`, for which the inhibition is -7.94%.

In the case of `Cc1cccn2c(CNCC(C)Oc3cccnc3)c(C(=O)N3CCOCC3)nc12` (stereo unspecified), the inhibition was -2.01%. For the compound `O=C(CSc1ccccc1)Nc1ccc(NC(=O)c2ccco2)cc1`, the inhibition is -26.9%. With `Cc1nc2cc(NC(=O)Nc3cccc(F)c3)ccc2n1C` the figure was 17%; with `Cc1ncn2cc(-c3ccc(Cl)cc3Cl)[nH]c(=O)c12`, 63% (active); with `COc1cc(OC)cc(/C(N)=N/O)c1`, -2.69%.

On to `O=C(NNC(=O)c1csc(-c2cccnc2)n1)Nc1ccc(Cl)cc1`, for which the inhibition was -0.51%. With `O=C(Nc1ccc(Cl)cc1)Nc1ccc(Oc2cccnc2)nc1` the figure was 62.9% (active); with `O=c1c(/C=N/O)coc2ccc(Cl)cc12`, 3.19%.

As for `O=C(Cn1cc(C(=O)c2cccs2)c2ccccc21)NCc1cccs1`, the inhibition is -1.96%. As for `COC(=O)Cn1cc(C(=O)c2cccs2)c2ccccc21`, the inhibition was 40.6% (active).

`CCCOc1ccc(C(=O)NCCc2ccccc2)cc1`: the inhibition is -7.86%.

Consider `Cc1cccc(NC(=S)Nc2ccc(Cl)c(Cl)c2)c1`, for which the inhibition was -7.18%.

On to `Cc1cc(=O)oc(C)c1C(=O)N1CCCCC1`, for which the inhibition was -21.2%. With `CC(C)N(C(=O)c1ccc(-c2ccccc2F)cc1)C(C)C` the figure was 52.5% (active). To `Cc1cc(=O)[nH]c(SCC(=O)Nc2ccc(Br)cc2)n1` belongs 2.46%; to `Cc1c(C(=O)N(Cc2ccccc2)Cc2cccnc2)cnn1-c1ccc(F)cc1`, -6%; to `CC(C)=C(NC(=O)c1ccccc1)C(=O)N/N=C(\C)c1ccccc1O`, 48.4% (active). Regarding `O=C(c1cnn2ccccc12)N1CCc2ccccc21`, the inhibition is 68.7% (active). On to `COc1ccc(OC)c(-n2c(-c3ccn[nH]3)n[nH]c2=S)c1`, for which the inhibition was -4.85%. As to `COc1cccc(NC(=O)C(C)Oc2ccccc2)c1` (stereo unspecified), the inhibition is 15.3%. For the compound `O=C(CSc1nc2c(cnn2-c2ccc(F)cc2)c(=O)[nH]1)N1CCCCCC1`, the inhibition was 68.2% (active). With `CC(C)c1ccc(NC(=S)NNc2ccc(Cl)c(C(=O)O)c2)cc1` the figure was 5.6%; with `O=S(=O)(c1ccc(NC(=S)NN=C(C2CC2)C2CC2)cc1)N1CCOCC1`, -9.15%; with `CC12CN(NC(=O)c3ccc(Cl)cc3)C3(C#N)CC1CCC23C` (stereo unspecified), 78.4% (active).

On to `OC(CNCc1ccc2c(c1)OCO2)COc1ccccc1` (stereo unspecified), for which the inhibition was 2.06%. Take `C=CCN(C(=O)Nc1ccc2oc(C)nc2c1)c1ccccc1`: the inhibition was -6.89%. With `Cc1ccc(Nc2c3c(nc4ccccc24)CCC3)cc1` the figure was -1.22%; with `CCc1ccccc1NC(=O)c1cccs1`, -5.15%. In the case of `Cn1c2ccc(F)cc2c2nnc(NN)nc21`, the inhibition was 3.58%.

A word on the inhibition: it is the relative decrease from the control value, in per cent.
